Source: PubChem (several laboratories)
Mtb RmlCD inh – blocks M. tuberculosis RmlC and RmlD coupled enzymes. P9WH09+P9WH11. RmlC+RmlD coupled enzyme assay, percent inhibition; primary screen in compound mixtures. inhibition, % at 3.6 µM. hit rate 0.03% among 160,000; in the data active = inhibition mostly above about 34%, no sharp cut-off
VHR inh abs – blocks human VHR1 dual specificity phosphatase; P51452; recombinant VHR phosphatase, pNPP absorbance; inhibition, % at 13.3 µM; hit rate 0.52% among 290,000; in the data active = inhibition above about 50%
Target sequence (P51452 whole entry, looked up): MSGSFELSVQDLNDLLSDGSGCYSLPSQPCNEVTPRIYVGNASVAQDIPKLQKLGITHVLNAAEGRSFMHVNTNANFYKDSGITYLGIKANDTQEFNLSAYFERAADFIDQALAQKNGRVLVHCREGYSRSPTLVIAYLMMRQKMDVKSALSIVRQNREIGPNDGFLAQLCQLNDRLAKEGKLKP
Numbers without * were called inactive; nt = no result given. Shown are actives, neighbours in structure and some others; about 0.54% of the full set was active somewhere.

SMILES | Mtb RmlCD inh | VHR inh abs
Cc1ccc(S(=O)(=O)c2nnn3c2nc(NC2CCN(Cc4ccccc4)CC2)c2ccccc23)cc1C | nt | -17
CCOC(=O)c1cnc(-n2[nH]c(C)c(Cc3ccccc3)c2=O)[nH]c1=O | -3 | 12
COc1ccc(-c2nc3ccccc3c(=O)o2)cc1OC | 9 | 7
CC1=NN(c2ccc(C)cc2)C(=O)/C1=C/c1ccc(-c2cc([N+](=O)[O-])ccc2O)o1 | nt | 13
COc1ccc(Br)cc1S(=O)(=O)N(CC(=O)N1CCN(C)CC1)c1ccccc1 | nt | 29
CCOC(=O)N1CCN(S(=O)(=O)c2ccc(NC(C)=O)cc2)CC1 | nt | 52*
Cc1cc(C(=O)N/N=C/c2ccc(-c3cccc(Br)c3)o2)n[nH]1 | nt | -11
Cn1nc(C(C)(C)C)cc1C(=O)NCc1ccc2c(c1)OCO2 | nt | -4
Cc1ccc2occ(/C=C/C(=O)c3ccccc3O)c(=O)c2c1 | nt | 27
CN(C)C(CNc1ccc(S(C)(=O)=O)cc1[N+](=O)[O-])c1ccccc1 (stereo not drawn) | nt | 26
Cc1cccc(NC(=O)C(=O)NNC(=O)c2ccc(C(C)(C)C)cc2)c1 | nt | 52*
O=C(NCCN1CCOCC1)c1cc([N+](=O)[O-])ccc1Cl | nt | 50*
COc1ccc2c(C)c(C(=O)N3CC[C@@H](N4CCC(O)CC4)[C@H](O)C3)oc2c1 | nt | 27
COc1ccc(C)cc1S(=O)(=O)N1CCN(C(=O)c2ncoc2-c2ccc(F)cc2)CC1 | nt | 53*
O=C(Nc1cccc(S(=O)(=O)NC2=NCCC2)c1)c1cc(-c2ccco2)nc2ccccc12 | 5 | 52*
CCC(=O)Nc1ccc(OCC2CCCO2)cc1 (stereo not drawn) | nt | 11
O=C1/C(=C/c2ccc(Cl)cc2)SC(=S)N1CCC(=O)N1CCCCC1CCO (stereo not drawn) | nt | -2
CC1CCCN(CCCNC(=O)c2ccc(CS(=O)(=O)c3c(Cl)cccc3Cl)o2)C1 (stereo not drawn) | nt | 56*
COC(=O)[C@H](CCSC)NC(=O)NCc1ccccc1F | nt | 10
Cc1nc(C)c(C(=O)Nc2ccc(Oc3ccccc3)cc2)o1 | 7 | 2
O=C(Nc1ccc(-n2cnnn2)cc1)C1CCCCC1 | nt | 52*
Cn1c(=O)c2c(nc3n2CC(CO)O3)n(C)c1=O (stereo not drawn) | nt | 59*
CC1=CC=CC2=NC(=O)CC(C)(C(=O)N(CC(=O)NC3CCCC3)Cc3ccc(Cl)cc3)N12 (stereo not drawn) | nt | 35
OCCN1CCN(C(=S)c2ccc(Cl)cc2)CC1 | nt | -6
Cc1ccc2c(c1)N(CC(=O)NCCCN1CCCCC1C)C(=O)c1cccnc1O2 (stereo not drawn) | nt | 81
SMILES | Mtb RmlCD inh | VHR inh abs
Cc1cc(C)cc(NCc2cc3c(cc2[N+](=O)[O-])OCO3)c1 | 4 | 42
COc1ccccc1N1CCN(/N=C/C=C/c2ccccc2[N+](=O)[O-])CC1 | -5 | 50*
Cc1cc(C(=O)Nc2ccccc2C)on1 | nt | 13
COc1ccc(-c2c(C)n([O-])c3c([n+]2=O)CCCC3)cc1 | nt | 52*
O=C(Cn1c(=O)oc2ccccc21)Nc1ccc(Cl)cc1 | nt | 30
Cc1ccc2nc(-c3ccncc3)cc(C(=O)Nc3ccc(F)cc3C)c2c1 | nt | 19
COc1ccc(CCN2CC(C(=O)N(C)Cc3ccccc3OC)CCC2=O)cc1 (stereo not drawn) | nt | 53*
CN(NS(=O)(=O)c1ccc(Cl)cc1)c1ncc(C(F)(F)F)cc1Cl | 11 | 20
COc1cccc(NC(=O)COC(=O)c2ccc(F)cc2F)c1 | nt | -5
Cc1ccc(C(=O)N2CCc3ccccc32)cc1 | nt | 13
OCC1(Cc2ccccc2Cl)CCN(C/C=C/c2ccccc2)CC1 | -8 | 6
CSc1ncc(Cl)c(C(=O)NCc2ccc3c(c2)OCO3)n1 | 11 | 22
CC1CCN(C(=O)N2c3ccccc3Sc3ccccc32)CC1 | 14 | 8
O=C(c1cc2cc(Br)ccc2[nH]1)N1CCc2ccccc21 | nt | 27
Cc1ccc(C(=O)c2ccccc2C(=O)OCC(=O)NC(C)(C)C)cc1 | -3 | 22
O=C(O)C1CC(=O)N(c2ccc(F)cc2)C1 (stereo not drawn) | 7 | 11
CCOC(=O)c1c(C)[nH]c(C)c1C(=O)COC(=O)c1nc2nccc(C)n2n1 | 6 | 26
O=C(CNC(=O)OCc1ccccc1)NC1CCCCCC1 | 10 | 53*
COC(=O)Cc1c(C)c2ccc(OC(=O)c3ccco3)cc2oc1=O | 83* | -7
COC(=O)c1cc(N=CC2=C(O)CC(C)(C)CC2=O)cc(C(=O)OC)c1 | -10 | 3
COc1ccc(/C=C(\NC(=O)c2cccs2)C(=O)NC(C)(C)C)cc1OC | nt | 53*
Cn1c(=O)[nH]c(=O)c2c1nc(N)n2Cc1ccccc1 | nt | 52*
O=C(Nc1ncn[nH]1)c1cccc(S(=O)(=O)N2CCOCC2)c1 | 1 | 6
O=C(Nc1nnc(C(F)(F)F)s1)C1COc2ccccc2O1 (stereo not drawn) | -8 | 2
CCOc1ccc(N(CC(=O)Nc2ccccc2Cl)S(C)(=O)=O)cc1 | nt | 59*
SMILES | Mtb RmlCD inh | VHR inh abs
Cc1ccc2nc3c(c(N)c2c1)CCN3C | nt | 58*
CCn1c(SCC(=O)N2CCc3ccccc32)nnc1-c1ccncc1 | nt | 17
Cc1c(OCC(=O)NC2CC(C)(C)NC(C)(C)C2)ccc2c3c(c(=O)oc12)CCC3 | nt | 15
O=C(NCCN1CCCCC1)Nc1ccc(Cl)cc1 | nt | 57*
Cc1ccc(N2C(=O)c3ccc(C(=O)N4CCN(c5cccc(C)c5C)CC4)cc3C2=O)cc1 | nt | 31
O=C1CCN(CCc2ccccc2)CCN1[C@H](COc1ccccc1)c1ccccc1 | nt | 24
Cc1cccn2c(=O)c3cc(C(=O)NCCN4CCOCC4)c(=N)n(CCc4ccccc4)c3nc12 | nt | 8
CC(=O)N/C(=N\c1nc(C)cc(C)n1)Nc1ccc2ccccc2c1 | nt | 54*
COc1ccc(C(=O)C2CCCN(C3CSCCSC3)C2)c(OC)c1 (stereo not drawn) | -10 | 57*
COc1cc(/C=C/C(=O)NC(=O)c2ccccc2O)ccc1OC(C)=O | nt | 20
Cc1onc(-c2ccccc2Cl)c1C(=O)NC(=S)NCC(=O)c1ccccc1 | nt | 57*
COc1cccc(-c2noc(CCC(=O)NCCc3ccccc3)n2)c1 | nt | 58*
COc1ccc(/C=C(\NC(=O)c2cccs2)C(=O)Nc2ccccc2C)cc1OC | 9 | -7
CCc1nn(C(C)C(=O)NCc2cccc(Cl)c2)c(=O)c2cc3occc3n12 (stereo not drawn) | nt | 11
N#C/C(=C\c1cccc(NC(=O)c2ccccc2Cl)c1)C(=O)NCCc1ccccc1 | -8 | 55*
N/C(Cc1ccc([N+](=O)[O-])cc1)=N\OC(=O)Cc1ccccc1 | nt | -5
CC(=O)c1ccc(OC(=O)COc2ccccc2)cc1 | nt | -8
CC(=O)NCC(=O)NC1CC(C)(C)Cc2c1cnn2-c1ccccc1 (stereo not drawn) | nt | 12
CCC(=O)NNC(=O)Cc1c(C)n(C(=O)c2ccc(Cl)cc2)c2ccc(OC)cc12 | nt | 4
CCOCCCNC(=S)N(CCN(CC)CC)Cc1cc2cc3c(cc2[nH]c1=O)OCCO3 | nt | 11
CC(=O)N1c2ccc(S(=O)(=O)N3CCCCC3)cc2CC1C(=O)Nc1ccc(F)cc1C (stereo not drawn) | nt | 10
COc1ccc(C2C3=C(CC(C)(C)CC3=O)Oc3ncn(Cc4ccccc4)c(=N)c32)cc1 (stereo not drawn) | nt | 55*
O=C(Nc1ccc(S(=O)(=O)Nc2nccs2)cc1)c1nn(-c2ccccc2)ccc1=O | nt | 39
C(=N\N1CCOCC1)/c1cccs1 | 6 | 37
O=[N+]([O-])c1cc(S(=O)(=O)Nc2ccccc2)ccc1NCc1cccnc1 | -5 | 60*
O=C1NN(c2cccc(Br)c2)C(=O)/C1=C\c1ccc(O)cc1 | nt | 53*
